Screening results from PubChem.
A selection: hits, their analogues and other compounds. The true share with any hit is near 1.3%.
Pin1 inh: qHTS Assay to Find Inhibitors of Pin1; Potency, µM (doses to about 115 µM), for inactives: top-dose activity, negative = inhibition, actives largely listed as inhibitors; Peptidyl-prolyl cis-trans isomerase NIMA-interacting 1 (Homo sapiens), Q13526; Pin1 FP peptide displacement, HiFluor488, 10 min; AID 504891, 2011; 390,000 tested, 0.009% active; active = well fitted inhibition curve with a large enough effect in the polarisation, with a control signal flat, not every such curve was filed as active; inconclusive = small, poorly fitted or top-dose-only effect, or effect the other way, or a change in a side signal; inactive = no such curve, though single readings can be large or run the other way; the % refers to the polarisation; note: potency is the fitted concentration of half-maximal effect; % is set by controls: 0 for no effect and ±100 for the full control effect
Target sequence (Q13526 whole entry, looked up): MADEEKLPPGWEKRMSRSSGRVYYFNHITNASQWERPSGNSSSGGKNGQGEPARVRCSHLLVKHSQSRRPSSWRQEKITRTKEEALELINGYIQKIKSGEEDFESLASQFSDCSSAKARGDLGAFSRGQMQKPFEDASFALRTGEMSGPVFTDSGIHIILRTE
WRN helicase inh: qHTS for Inhibitors of WRN Helicase. Bifunctional 3'-5' exonuclease/ATP-dependent helicase WRN (Homo sapiens), Q14191. WRN helicase unwinding, fluorescent forked duplex, kinetic. Potency, µM (top dose mostly 114 µM), for inactives: at the top dose activity change, negative = inhibition, usual class: inhibitors. 360,000 tested, 0.46% active. AID 651768, 2012; note: potency is the fitted concentration of half-maximal effect; % is set by controls: 0 for no effect and ±100 for the full control effect; nearly all actives have a fitted effect of over 55% in size
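Kinetic red-fluorescence monitoring (525/598 nm) tracks WRN helicase activity after 100 nM fluorophore-quencher forked duplex and 2 mM ATP are added to 20 nM enzyme pretreated 15 min at room temperature with compound.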
PGK inhibitor: qHTS Assay to Find Inhibitors of Phosphoglycerate Kinase; Phosphoglycerate kinase, glycosomal (Trypanosoma brucei brucei), P07378; PGK/GAPDH coupled, Kinase-Glo luminescence, 60 min; Potency, µM (titrated, usually from 57.5 µM), for the others: top-dose activity change, negative = inhibition, most hits filed as inhibitors; 380,000 tested, 0.043% active; note: potency is the fitted concentration of half-maximal effect; % is set by controls: 0 for no effect and ±100 for the full control effect; nearly all actives have a fitted effect of over 60% in size
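Recombinant glycosomal PGK reaction used 1,3-bisphosphoglycerate generated in-well by GAPDH (100nM final) in 100mM TEA pH 7.6, 5mM MgCl2, 0.01% Tween-20. After 60 minutes at room temperature, ATP was read by Kinase-Glo Plus luminescence end-point.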
Glioma ERSR ind: qHTS for Inducers of the Endoplasmic Reticulum Stress Response (ERSR) in Human Glioma: qHTS. U87-MG GRP78 promoter luciferase reporter, 16 h. Potency, µM, for the others: top-dose activation, most hits filed as activators. 420,000 tested, 0.02% active; note: potency is the fitted concentration of half-maximal effect; series mostly up to about 76 µM; % of control where 0% means no effect; nearly all actives have a fitted effect of over 35% in size
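Stably transfected U87-MG glioma cells carrying a GRP78-based luciferase sensor; 16 h compound incubation. Luminescence end-point read 10 min after Bright-Glo addition at room temperature.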
PI5P4K alpha inh: qHTS for Inhibitors of phosphatidylinositol 5-phosphate 4-kinase (PI5P4K) | max response, % | PI5P4Kalpha enzyme, ADP-Glo luminescence, 60 min; hits give low values | AID 652105, 2013 | Phosphatidylinositol 5-phosphate 4-kinase type-2 alpha (Homo sapiens), P48426 | 330,000 tested, 1.2% active; active = max response of -50% or lower; inconclusive = between -30% and -50%; inactive = -30% or higher; note: value at the top dose of about 77 µM; % is set by controls: 0 for no effect and ±100 for the full control effect
Target sequence (P48426 whole entry, looked up): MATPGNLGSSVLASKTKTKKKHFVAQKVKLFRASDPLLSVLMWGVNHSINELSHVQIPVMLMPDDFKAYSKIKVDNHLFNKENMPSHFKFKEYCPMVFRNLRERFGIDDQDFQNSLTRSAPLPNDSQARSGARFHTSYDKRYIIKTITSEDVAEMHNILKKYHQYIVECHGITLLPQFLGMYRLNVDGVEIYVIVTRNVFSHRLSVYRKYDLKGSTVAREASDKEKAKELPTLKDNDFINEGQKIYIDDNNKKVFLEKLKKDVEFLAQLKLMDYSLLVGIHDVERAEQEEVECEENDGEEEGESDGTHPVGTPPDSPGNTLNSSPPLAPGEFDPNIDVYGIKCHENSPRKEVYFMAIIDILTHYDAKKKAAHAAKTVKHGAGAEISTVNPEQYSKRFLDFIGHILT
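Compounds were pin-transferred onto PI5P4Kalpha and substrate in HEPES pH 7.4 buffer with EGTA, CHAPS and 5% DMSO. ATP (5 microM final) started the reaction, which ran 60 minutes at room temperature before ADP-Glo detection.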
FEN1 inhibitor: qHTS Assay for the Inhibitors of Human Flap endonuclease 1 (FEN1); P39748; Recombinant FEN1 flap cleavage, fluorescence, 15 min; Potency, µM (titrated, usually from 114 µM), without a hit: at the highest dose activity change, negative = inhibition, usual class: inhibitors; 390,000 tested, 0.35% active; AID 588795, 2011; note: potency is the fitted concentration of half-maximal effect; % is set by controls: 0 for no effect and ±100 for the full control effect; nearly all actives have a fitted effect of over 65% in size
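FEN1 at 10 nM preincubated with compounds 15 min at room temperature, then flap DNA substrate added at 50 nM final. Signal read at 0 and 15 min; concentration-response fitted with four-parameter Hill equation.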
* = called active by the depositor; [ ] = dose if it differs, or a comment. Unless noted, calls come from the whole dose curve; as a rule, active = well fitted curve in the direction sought with a large enough effect; inconclusive = small, poorly fitted or top-dose-only effect, or another doubt; inactive = no such curve, though single readings can be large; an effect the other way counts as inactive or inconclusive.

`O=c1cc(-c2nn[nH]n2)[nH]c(=O)[nH]1` gave Pin1 inh 3%, WRN helicase inh -2%, PGK inhibitor -10%, Glioma ERSR ind -2%, PI5P4K alpha inh -70* and FEN1 inhibitor -6%.
Cc1onc(-c2ccccc2)c1C(=O)N[C@@H]1C(=O)N2[C@@H](C(=O)O)C(C)(C)S[C@@H]12 was read as Glioma ERSR ind -1%.
`O=C(NC(c1cccnc1)C(F)(F)F)c1cnn(-c2nccc(-c3cccs3)n2)c1C1CC1` (stereo not given) gave Glioma ERSR ind 2%.
`Cc1ccc(Cl)cc1NS(=O)(=O)c1cc2c(cc1Cl)CCC(=O)N2` gave Pin1 inh 8%.
For COc1ccc(CN2CCc3nnc(CCc4ccccc4)n3CC2)c(OC)c1C the results were Glioma ERSR ind -1%.
Screening Oc1c(Br)cc(Br)cc1/C=N/NC(=S)N[C@H]1CC2C=CC1C2 (stereo not given in full) returned Pin1 inh -11%, WRN helicase inh -19%, PGK inhibitor inactive, Glioma ERSR ind -9%, PI5P4K alpha inh -89* and FEN1 inhibitor -12%.
Screening CCOC(=O)c1c(NC(=O)c2ccoc2C)sc(C)c1C returned Pin1 inh -2%, WRN helicase inh 3%, PGK inhibitor -8%, Glioma ERSR ind -4%, PI5P4K alpha inh 8 and FEN1 inhibitor -9%.
NC(=O)c1c(NC(=O)c2ccncc2)sc2c1CCCC2 was read as Pin1 inh 6%, WRN helicase inh -7%, PGK inhibitor -3%, Glioma ERSR ind 5%, PI5P4K alpha inh -6 and FEN1 inhibitor -20%.
Screening CCC(Sc1ccc2nnc(-c3cccnc3)n2n1)C(=O)O (stereo not given) returned Pin1 inh -3%, WRN helicase inh -6%, PGK inhibitor inactive, Glioma ERSR ind -2%, PI5P4K alpha inh -58* and FEN1 inhibitor -18%.
For Cc1ncc2c(c1CNC(=O)c1ccc3c(c1)OCO3)CCN(C(=O)c1scc3c1CCCC3)C2 the results were Glioma ERSR ind -5%.
`COC(=O)/C=c1/sc2nc3ccccc3n2c1=O` gave Pin1 inh -2%, WRN helicase inh -7%, PGK inhibitor -3%, Glioma ERSR ind 1% and FEN1 inhibitor 3%.
Screening CCOC(=O)c1sc(N=NC2=C(O)CCCC2=O)c(C(=O)OCC)c1C returned Pin1 inh inconclusive, WRN helicase inh inconclusive, PGK inhibitor -12%, Glioma ERSR ind 5%, PI5P4K alpha inh -57* and FEN1 inhibitor inconclusive.
Cc1cc(/C=C\c2nc(O)c([N+](=O)[O-])c(=O)[nH]2)c(C)n1-c1ccccc1 was read as Pin1 inh -4%, WRN helicase inh inconclusive, PGK inhibitor -13%, Glioma ERSR ind -4%, PI5P4K alpha inh -63* and FEN1 inhibitor inconclusive.
`N#CC1=C2SCN(Cc3ccco3)CN2C(=O)CC1c1c(F)cccc1Cl` (stereo not given) gave Pin1 inh -2%, WRN helicase inh -7%, PGK inhibitor -13%, Glioma ERSR ind -4%, PI5P4K alpha inh -50* and FEN1 inhibitor inconclusive.
Screening COc1ccc(-c2nc3cc(F)ccc3cc2CN(C(=O)c2ccc3c(c2)OCO3)C2CC2)cc1 returned Glioma ERSR ind -4%.
COc1cc(SSc2cc(OC)cc([N+](=O)[O-])c2N)c(N)c([N+](=O)[O-])c1 was read as Pin1 inh -13%, WRN helicase inh 1%, Glioma ERSR ind -1%, PI5P4K alpha inh -93* and FEN1 inhibitor inconclusive.
For Cc1cccc(N=C2NC(=O)S/C2=C\c2ccco2)c1 the results were Pin1 inh -8%, WRN helicase inh -27%, PGK inhibitor -11%, Glioma ERSR ind 0%, PI5P4K alpha inh inconclusive and FEN1 inhibitor -26%.
Screening O=C(/C=C/c1ccco1)NCC(=O)N/N=C/c1ccc([N+](=O)[O-])cc1 returned Pin1 inh inconclusive, WRN helicase inh -4%[11.6 µM], Glioma ERSR ind -5%, PI5P4K alpha inh -60* and FEN1 inhibitor inconclusive.
CC(C)=NNc1cnnc2ccc([N+](=O)[O-])cc12 was read as WRN helicase inh -11%[57.1 µM], Glioma ERSR ind -1% and PI5P4K alpha inh -69*.
`CCOC(=O)C(C)Sc1nnc(CNC(=O)c2ccc(OC)cc2)n1C1CCCCC1` (stereo not given) gave Pin1 inh -3%, WRN helicase inh 11%, PGK inhibitor inactive, Glioma ERSR ind 5% and FEN1 inhibitor 10%.
For COc1ccc(CN2CCCC(n3cc(C(=O)NC4CCCC4)nn3)C2)c2ccccc12 (stereo not given) the results were Glioma ERSR ind -3%.
Screening Cc1ccc(C2=NOC(=O)/C2=C\C=C\c2ccccc2)cc1 returned Pin1 inh -19%, WRN helicase inh 35µM*, PGK inhibitor -3%, Glioma ERSR ind 1%, PI5P4K alpha inh inconclusive and FEN1 inhibitor -12%.
Screening COc1ccc(OC)c(NC(=O)C(OC(=O)CNC(=O)c2ccccc2)c2ccccc2)c1 (stereo not given) returned Pin1 inh 1%.
For COc1ccc(C(=O)CSc2nnc(-c3ccco3)n2C)cc1 the results were Pin1 inh -2%, WRN helicase inh 4%, PGK inhibitor inactive, Glioma ERSR ind -2% and FEN1 inhibitor -6%.
`CC(C)(C)CC(C)(C)N=C1Nc2ccc(Cl)cc2N[C@]12C[C@H]1CCCC(=O)N3CC[C@@H](C2)[C@@H]13` gave Glioma ERSR ind 4% and FEN1 inhibitor -17%.
